Compound activity deposited in PubChem by National Center for Advancing Translational Sciences (NCATS).
Shown are actives, neighbours in structure and some others; about 18% of the full set was active somewhere.
DT40 TDP1 no CPT: qHTS for Inhibitors of human tyrosyl-DNA phosphodiesterase 1 (TDP1): qHTS in cells in absence of CPT; Potency, µM (highest dose often 46.2 µM), for inactives: at the top dose activity change, negative = growth inhibition, usual class: inhibitors; DT40 Tdp1-/- hTDP1 cells, no CPT, ATP luminescence, 48 h; 420,000 compounds, 15% hits; also: potency is read from the fitted curve at half-maximal effect; % is scaled to controls: 0 for no effect and ±100 for the full control effect; nearly all actives have a fitted effect of over 55% in size
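DT40 Tdp1-/-;hTDP1 cells, no CPT (DMSO vehicle only), 400 cells/well; compounds pin-transferred; ≥48 hr, 37 °C; CellTiter-Glo 30 min RT dark, luminescence read.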
TGFb inhibitor: TGF-b pathway inhibition; AID 588855; Potency, µM (series often up to 46.1 µM), inactives show top-dose activity, negative = inhibition, hits mostly inhibitors; HepG2 CAGA-GFP TGF-b/SMAD3 reporter, GFP fluorescence, 18 h; TGF-beta stimulated, 500 pg/mL final; 410,000 compounds, 1.2% hits; also: potency is read from the fitted curve at half-maximal effect; % is scaled to controls: 0 for no effect and ±100 for the full control effect; nearly all actives have a fitted effect of over 65% in size
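Per well, imaged GFP fluorescence of HEPG2 CAGA-GFP cells gives the signal; cells get compound, then TGF-beta (500 pg/mL final), 18 h at 37 degrees C; %Activity versus -TGF-beta and +DMSO controls.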
TDP1 block: TDP1 (human) enzyme inhibition; recombinant TDP1, AlphaScreen DNA substrate cleavage; Potency, µM (titrated, usually from 130 µM), without a hit: top-dose activity change, negative = inhibition, hits mostly inhibitors; 350,000 compounds, 0.28% hits; AID 485290; also: potency is read from the fitted curve at half-maximal effect; % is scaled to controls: 0 for no effect and ±100 for the full control effect; nearly all actives have a fitted effect of over 40% in size
Target sequence (Q9NUW8 whole entry, looked up): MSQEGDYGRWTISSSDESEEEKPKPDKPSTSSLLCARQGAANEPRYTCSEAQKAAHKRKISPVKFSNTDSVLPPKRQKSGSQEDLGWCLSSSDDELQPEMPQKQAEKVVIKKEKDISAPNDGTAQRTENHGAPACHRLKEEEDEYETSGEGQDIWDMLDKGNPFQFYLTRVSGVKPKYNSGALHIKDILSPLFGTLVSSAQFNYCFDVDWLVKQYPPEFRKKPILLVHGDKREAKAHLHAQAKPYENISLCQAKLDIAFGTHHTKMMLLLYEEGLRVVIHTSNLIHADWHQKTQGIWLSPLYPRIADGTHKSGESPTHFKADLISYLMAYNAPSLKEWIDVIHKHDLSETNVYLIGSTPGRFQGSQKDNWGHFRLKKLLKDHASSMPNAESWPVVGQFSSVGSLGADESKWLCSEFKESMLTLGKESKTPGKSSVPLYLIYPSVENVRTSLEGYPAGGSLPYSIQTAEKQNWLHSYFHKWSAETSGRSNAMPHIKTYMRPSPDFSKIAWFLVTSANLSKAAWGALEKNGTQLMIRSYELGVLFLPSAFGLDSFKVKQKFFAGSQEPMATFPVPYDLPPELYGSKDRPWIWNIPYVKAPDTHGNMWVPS
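Recombinant E. coli-expressed Tdp1 (1 nM) preincubated with compound 15 min at RT, then 5'-biotin/3'-phosphotyrosine-FITC DNA substrate (15 nM) added for 5 min. AlphaScreen beads (10 ug/ml) added, 10 min RT; tyrosine-FITC cleavage read as signal loss.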
TDP1 cell CPT: DT40-hTDP1 cell growth loss with CPT | chicken DT40 Tdp1-/-;hTDP1 cells + 20 nM CPT, ATP luminescence, 48 h | Potency, µM (series often up to 46.2 µM), without a hit: at the highest dose activity change, negative = growth inhibition, usual class: inhibitors | 420,000 compounds, 12% hits; also: potency is read from the fitted curve at half-maximal effect; % is scaled to controls: 0 for no effect and ±100 for the full control effect; nearly all actives have a fitted effect of over 55% in size
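Chicken DT40 Tdp1-/- cells complemented with human TDP1, 400 cells/well, exposed to compounds plus 20 nM camptothecin for at least 48 h at 37 C; viability read as ATP content by CellTiter-Glo luminescence.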
HepG2 tox: HepG2 cytotoxicity, counter-screen for TGF-b inhibitors | 410,000 compounds, 0.76% hits | HepG2 CAGA-GFP viability, ATP luminescence, 18 h | Potency, µM (highest dose often 46.1 µM), for the others: at the highest dose activity change, negative = cytotoxicity, usual class: cytotoxic; also: potency is read from the fitted curve at half-maximal effect
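HepG2 CAGA-GFP cells (1000/well, DMEM with 1% FBS) received compound, then TGF-beta at 500 pg/mL final, and were incubated 18 hours at 37 degrees C. Viability was read by CellTiter-Glo luminescence. Media-only wells were set as complete cell-killing and DMSO as no toxicity.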
IL1B secr inh: inhibitors of inflammasome signaling (IL-1 beta secretion); AID 743279; activity change, % at 57.5 µM; THP-1 LPS/ATP IL-1B secretion, AlphaLISA, 16 h; hits give low values; 360,000 compounds, 4.7% hits; in the data active = activity change below about -50%; inconclusive = mostly about -30% to -49%; also: % is scaled to controls: 0 for no effect and ±100 for the full control effect
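Secreted IL-1B measured by AlphaLISA bead assay after 16 h compound exposure of THP-1 cells; compounds (final up to 57.5 uM) added 1 h before LPS (250 ng/mL) and ATP (1.25 mM) stimulation; lower signal means less secretion.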
Numbers without * were called inactive; u = inconclusive; x = no result shown; [ ] = dose if it differs, or a comment. Unless noted, calls follow the shape of the dose curve; as a rule, active = well fitted curve in the direction sought with a large enough effect; inconclusive = small, poorly fitted or top-dose-only effect, or another doubt; inactive = no such curve, though single readings can be large; an effect the other way counts as inactive or inconclusive.

SMILES	DT40 TDP1 no CPT	TGFb inhibitor	TDP1 block	TDP1 cell CPT	HepG2 tox	IL1B secr inh
Cc1cc(C(=O)COC(=O)c2ccccc2NCCO)c(C)n1CC1CCCO1 (configuration not stated)	15µM*	-22%	8%	u	-18%	24
CN(/N=C\c1ccc(O)c(O)c1)c1nc(-c2ccccc2)cc(-c2ccccc2)n1	1.5µM*	u	8%	0.82µM*	-4%	-61*
c1nc(NC2CC2)c2cc(-c3ccoc3)ccc2n1	-25%	x	x	u	x	x
O=C(O)c1ccccc1/C=N/NC(=S)NCc1ccccc1	-10%	-3%	0%	-13%	4%	18
COc1ccc2ccc(O)c(CN(C)CC(=O)Nc3ccccc3C(F)(F)F)c2c1	u	u	8%[0.0935 µM]	21µM*	-156%	-23
Cc1ccc(N=C2C(=S)N(c3ccc(C)cc3)C(=N)N2/N=C/c2ccc(Cl)cc2)cc1	26µM*	0%	2%	26µM*	-10%	u
COc1ccc(O)c(/C=N/NC(=S)Nc2cccnc2)c1	18µM*	u	3%	u	-22%	144
COc1cc(OC)c(-c2nnc(-c3ccc(OC)c(OC)c3OC)o2)cc1OC	13µM*	u	4%	14µM*	5%	-29
COC(=O)[C@@H](NC(=O)NC1CCCCC1C)C(C)C (some centres not stated)	-6%	-9%	-1%	7%	4%	5
COc1ccc(NC(=O)CSc2nc(C3CC3)nc3ccccc23)c(OC)c1	23µM*	13%	12%	-20%	-3%	-59*
O=C(CCOc1ccccc1)N(Cc1cccnc1)c1nc2c(Cl)cccc2s1	2.1µM*	u	-8%	1.3µM*	13µM*	x
COc1ccc(OC)c2c1cc(C(=O)N[C@@H](Cc1ccccc1)C(=O)O)n2C	-2%	-17%	x	29%	1%	26
O=c1cc(N2CCc3ccccc3C2)[nH]c(=O)n1C1CCCCC1	u	32%	-2%	1.8µM*	-19%	-23
COc1cccc(C(=O)NCC(=O)OCc2cc(=O)n3c(C)csc3n2)c1	-12%	-12%	1%	-11%	-3%	x
S=C1CCC(c2ccc(Br)cc2)=NN1c1ccccc1	u	0%	x	u	-37%	-1
